# The supplement of paper PMC8975748
# Structures can show the parent of a compound that is named as a salt.
# Columns and labels:
# [1] = test system: Saccharomyces cerevisiae BY4741 SeMeCo community; experiment: z-score of prototroph abundance vs DMSO median; higher = larger share of this subpopulation than in DMSO controls; details: 10 µM; 24 h; SM minimal medium; subpopulation (auxotrophy): Prototroph
# Summary of the method: (§1)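 Automated confocal microscopy of paraformaldehyde-fixed cells was used to follow a Saccharomyces cerevisiae BY4741 community carrying four plasmids, each restoring one auxotrophy and encoding a distinct fluorescent protein. The community was pre-grown overnight to OD600 1.0, diluted to 0.3, and added at 70 µl to 384-well plates acoustically predosed with library drugs (10 µM final) for 24 h of growth in minimal SM medium. Single-auxotroph fluorescent strains set thresholds and autofluorescence correction, and each subpopulation's abundance was scored as a z-score against the vehicle-well median.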
# [2] = test system: Saccharomyces cerevisiae BY4741 SeMeCo community; experiment: z-score of subpopulation abundance vs DMSO median, subpopulation auxotrophic for M; higher = larger share of this subpopulation than in DMSO controls; details: 10 µM; 24 h; SM minimal medium; subpopulation (auxotrophy): M
# Summary of the method: as §1
# [3] = test system: Saccharomyces cerevisiae BY4741 SeMeCo community; experiment: z-score of subpopulation abundance vs DMSO median, subpopulation auxotrophic for L; higher = larger share of this subpopulation than in DMSO controls; details: 10 µM; 24 h; SM minimal medium; subpopulation (auxotrophy): L
# Summary of the method: as §1
# [4] = test system: Saccharomyces cerevisiae BY4741 SeMeCo community; experiment: z-score of subpopulation abundance vs DMSO median, subpopulation auxotrophic for H; higher = larger share of this subpopulation than in DMSO controls; details: 10 µM; 24 h; SM minimal medium; subpopulation (auxotrophy): H
# Summary of the method: as §1
# [5] = test system: Saccharomyces cerevisiae BY4741 SeMeCo community; experiment: z-score of subpopulation abundance vs DMSO median, subpopulation auxotrophic for LU; higher = larger share of this subpopulation than in DMSO controls; details: 10 µM; 24 h; SM minimal medium; subpopulation (auxotrophy): LU
# Summary of the method: as §1
# [6] = test system: Saccharomyces cerevisiae BY4741 SeMeCo community; experiment: z-score of subpopulation abundance vs DMSO median, subpopulation auxotrophic for LM; higher = larger share of this subpopulation than in DMSO controls; details: 10 µM; 24 h; SM minimal medium; subpopulation (auxotrophy): LM
# Summary of the method: as §1
# [7] = test system: Saccharomyces cerevisiae BY4741 SeMeCo community; experiment: z-score of subpopulation abundance vs DMSO median, subpopulation auxotrophic for HM; higher = larger share of this subpopulation than in DMSO controls; details: 10 µM; 24 h; SM minimal medium; subpopulation (auxotrophy): HM
# Summary of the method: as §1
# [8] = test system: Saccharomyces cerevisiae BY4741 SeMeCo community; experiment: z-score of subpopulation abundance vs DMSO median, subpopulation auxotrophic for HU; higher = larger share of this subpopulation than in DMSO controls; details: 10 µM; 24 h; SM minimal medium; subpopulation (auxotrophy): HU
# Summary of the method: as §1
# [9] = test system: Saccharomyces cerevisiae BY4741 SeMeCo community; experiment: z-score of subpopulation abundance vs DMSO median, subpopulation auxotrophic for UM; higher = larger share of this subpopulation than in DMSO controls; details: 10 µM; 24 h; SM minimal medium; subpopulation (auxotrophy): UM
# Summary of the method: as §1
# [10] = test system: Saccharomyces cerevisiae BY4741 SeMeCo community; experiment: z-score of subpopulation abundance vs DMSO median, subpopulation auxotrophic for HL; higher = larger share of this subpopulation than in DMSO controls; details: 10 µM; 24 h; SM minimal medium; subpopulation (auxotrophy): HL
# Summary of the method: as §1
# [11] = test system: Saccharomyces cerevisiae BY4741 SeMeCo community; experiment: z-score of subpopulation abundance vs DMSO median, subpopulation auxotrophic for HLU; higher = larger share of this subpopulation than in DMSO controls; details: 10 µM; 24 h; SM minimal medium; subpopulation (auxotrophy): HLU
# Summary of the method: as §1
# [12] = test system: Saccharomyces cerevisiae BY4741 SeMeCo community; experiment: z-score of subpopulation abundance vs DMSO median, subpopulation auxotrophic for HLM; higher = larger share of this subpopulation than in DMSO controls; details: 10 µM; 24 h; SM minimal medium; subpopulation (auxotrophy): HLM
# Summary of the method: as §1
# [13] = test system: Saccharomyces cerevisiae BY4741 SeMeCo community; experiment: z-score of subpopulation abundance vs DMSO median, subpopulation auxotrophic for HUM; higher = larger share of this subpopulation than in DMSO controls; details: 10 µM; 24 h; SM minimal medium; subpopulation (auxotrophy): HUM
# Summary of the method: as §1
# [14] = test system: Saccharomyces cerevisiae BY4741 SeMeCo community; experiment: z-score of subpopulation abundance vs DMSO median, subpopulation auxotrophic for LUM; higher = larger share of this subpopulation than in DMSO controls; details: 10 µM; 24 h; SM minimal medium; subpopulation (auxotrophy): LUM
# Summary of the method: as §1
# [15] = test system: Saccharomyces cerevisiae BY4741 SeMeCo community; experiment: z-score of subpopulation abundance vs DMSO median, subpopulation auxotrophic for HLUM; higher = larger share of this subpopulation than in DMSO controls; details: 10 µM; 24 h; SM minimal medium; subpopulation (auxotrophy): HLUM
# Summary of the method: as §1
# [16] = test system: Saccharomyces cerevisiae BY4741 SeMeCo community; experiment: z-score of subpopulation abundance vs DMSO median, subpopulation auxotrophic for U; higher = larger share of this subpopulation than in DMSO controls; details: 10 µM; 24 h; SM minimal medium; subpopulation (auxotrophy): U
# Summary of the method: as §1
Structure (SMILES),z-score of prototroph abundance [1],z-score of subpopulation abundance [2],z-score of subpopulation abundance [3],z-score of subpopulation abundance [4],z-score of subpopulation abundance [5],z-score of subpopulation abundance [6],z-score of subpopulation abundance [7],z-score of subpopulation abundance [8],z-score of subpopulation abundance [9],z-score of subpopulation abundance [10],z-score of subpopulation abundance [11],z-score of subpopulation abundance [12],z-score of subpopulation abundance [13],z-score of subpopulation abundance [14],z-score of subpopulation abundance [15],z-score of subpopulation abundance [16]
COc1ccc2c(c1)c(CC(=O)OCC(=O)O)c(C)n2C(=O)c1ccc(Cl)cc1 [Acemetacin],-0.16,0.01,-1.06,0.66,0.16,-0.54,0.71,0.77,0.2,0.11,-0.64,-0.3,0.69,-0.15,-0.61,
CCC1=C(C)CN(C(=O)NCCc2ccc(S(=O)(=O)NC(=O)N[C@H]3CC[C@H](C)CC3)cc2)C1=O [Glimepiride],-0.13,-0.24,0.24,-0.23,-0.1,0.34,0.24,0.22,,0.01,0.26,0.03,0.42,-0.01,0.7,
CC1(C)S[C@@H]2[C@H](NC(=O)[C@H](N)c3ccccc3)C(=O)N2[C@H]1C(=O)OCOC(=O)[C@@H]1N2C(=O)C[C@H]2S(=O)(=O)C1(C)C [Sultamicillin Tosylate],-0.54,0.72,-0.36,-0.32,-0.03,-0.09,0.76,0.19,0.25,0.21,-0.45,-0.09,0.26,-0.41,-0.64,0.67
